PubChem BioAssay (NCATS)
Inconclusive results are not listed. Active and inactive are the calls of the source. Calls follow the shape of the dose curve; as a rule, active = well fitted inhibition curve with a large enough effect; inconclusive = small, poorly fitted or top-dose-only effect; inactive = no such curve, though single readings can be large or run the other way. Starred links: 1 amine or outer side, 2 acyl side, 3 side chain; linkers in the order of their positions; H or OH if unused. Positions of bridges follow the written chain, without caps; N, C: chain ends. Non-standard residues stand in square brackets, D forms with d. Residues, ends and D or L forms follow the SMILES beside them. Chains are numbered I, II in the order given. Actinocin(9to1) = Cc1c2oc3c(C)ccc(C(=O)[*:1])c3nc-2c(C(=O)[*:2])c(N)c1=O; NMeV = CN[CH](C(=O)O)C(C)C; Sar = CNCC(=O)O
% is scaled to controls: 0 for no effect and ±100 for the full control effect.

Assay: Primary qHTS for small molecule stabilizers of the endoplasmic reticulum resident proteome: Secreted ER Calcium Modulated Protein (SERCaMP) assay (AID 1508630)
Settings: SH-SY5Y GLuc-SERCaMP (Gaussia luciferase released on ER calcium loss) secretion, thapsigargin, luminescence; series mostly up to 38.4 µM; activity change, negative = inhibition: at the top concentration
Source text: Assay Provider: Brandon K. Harvey Ph.D.
National Institute on Drug Abuse, National Institutes of Health, Baltimore, MD
Endoplasmic reticulum (ER) dysregulation is associated with human pathologies including neurodegenerative, cardiovascular, muscular, and diabetic conditions. Maintenance of ER calcium is critical for functions of the ER and its depletion can lead to loss of ER resident proteins, in a process termed exodosis. Therapeutic compounds capable of attenuating the redistribution of ER proteins under pathological conditions may slow or stop disease progression. To identify such compounds, we performed a quantitative high-throughput screen (qHTS) using the SERCaMP assay, which monitors secretion of ER resident proteins triggered by calcium depletion.
SERCaMP was initially developed as a reporter of ER calcium homeostasis using a Gaussia luciferase with a modified signal peptide and carboxy-terminus (GLuc-SERCaMP), modifications that confer secretion of the reporter in response to ER calcium depletion (Henderson et al., 2014). The assay was used to screen 9,501 compounds, including a collection of drugs approved by the FDA (US), EMA (EU), NHI (Japan), and HC (Canada) regulatory agencies (Huang et al., 2011). Since the SERCaMP reporter reflects the exodosis phenomenon (Trychta et al., 2018a), compounds identified in the screen have the potential to prevent exodosis by different mechanisms such as stabilizing ER calcium or augmenting ERS retrieval.
1. Henderson, M.J., Wires, E.S., Trychta, K.A., Richie, C.T., and Harvey, B.K. (2014). SERCaMP: a carboxy-terminal protein modification that enables monitoring of ER calcium homeostasis. Mol Biol Cell 25, 2828-2839.
2. Huang, R., Southall, N., Wang, Y., Yasgar, A., Shinn, P., Jadhav, A., Nguyen, D.T., and Austin, C.P. (2011). The NCGC pharmaceutical collection: a comprehensive resource of clinically approved drugs enabling repurposing and chemical genomics. Sci Transl Med 3, 80ps16.
3. Trychta, K.A., Back, S., Henderson, M.J., and Harvey, B.K. (2018a). KDEL Receptors Are Differentially Regulated to Maintain the ER Proteome under Calcium Deficiency. Cell Rep 25, 1829-1840 e1826.
SEQUENCE No. (1, 2, 3, etc.); […] (e.g., Cells, Incubation, Reagent, etc.); VALUE and DESCRIPTION.
1; Reagent; 5 uL; 1000 SH-SY5Y cells per wells
3; Compound; 23 nL; Control inhibitor / compound library
5; Reagent; 100 nM; Thapsigargin
7; Reagent; 1 uL; 0.5x coelenterazine
8; Detection; Luminescence; ViewLux imaging system
NOTES (numbers refer to sequence above)
1; SH-SY5Y human neuroblastoma cells stably expressing GLuc-SERCaMP (SH-SY5Y-GLuc-ASARTDL) cells were seeded in 1,536 well white tissue culture treated plates (Corning, Cat# 7464) in DMEM-high glucose-sodium pyruvate (ThermoFisher Scientific, Cat #10569) supplemented with 10% bovine growth serum (Hyclone), 10 U/ml penicillin (Gibco), 10 ug/ml streptomycin (Gibco), and 20 mM HEPES.
2; Assay plates were incubated for 5 hour at 37C in a humidified incubator containing 5% CO2.
3; qHTS libraries (23 nl, final concentrations of 1.53 uM, 7.67 uM, 38.3 uM) or controls (neutral control: DMSO, positive control: dantrolene) were added using a Kalypsis pin-tool Robotic System equipped with 1536 pinheads.
4; Cells were then incubated for 16 hours at 37C, 5% CO2.
5; Thapsigargin was added at 100 nM to deplete ER calcium stores.
6; Cells were incubated for 4 hour (37 °C, 5% CO2)
7; Gaussia luciferase in the medium was measured by adding 1 ul of 0.5x coelenterazine (final concentration 0.07x) prepared in Gaussia Luciferase Glow Assay Buffer (Pierce), without addition of the Cell Lysis Buffer Reagent.
8; Luminescence was measured using a ViewLux […] CCD imaging system (Perkin Elmer) equipped with clear filters. […] The same controls were also used for the calculation of the Z' factor, a measure of assay quality control, as previously described (Zhang et al., 1999). […]
For CC(=O)SCC(Cc1ccccc1)C(=O)NCC(=O)OCc1ccccc1 (stereo not given), the “activity change, negative = inhibition” value was 302% (inactive).
For C[C@H](NCc1ccc2c(c1)nc(NC(=O)c1ccc(-c3cn[nH]c3)s1)n2CCc1ccccc1)C(C)(C)C, the “activity change, negative = inhibition” value was 0% (inactive).
For CCN(CC)CCCCNc1ncc2c(n1)N(C)C(=O)N(c1c(Cl)c(OC)cc(OC)c1Cl)C2, the “activity change, negative = inhibition” value was 310% (inactive).
In the case of Cc1cncc2cccc(S(=O)(=O)N3CCCN(C(=O)CN)C[C@@H]3C)c12, the “activity change, negative = inhibition” value is reported as 12.8% (inactive).
With CC(C(C)N1CC(=O)NC(=O)C1)N1CC(=O)NC(=O)C1 (stereo not given) the “activity change, negative = inhibition” value was -30.7% (inactive).
For O=c1c(O)c(-c2ccc(O)c(O)c2)oc2cc(O)ccc12, the “activity change, negative = inhibition” value was 0% (inactive).
For COc1ccc2c(c1OC)C(=O)OC2[C@H]1c2c(cc3c(c2OC)OCO3)CCN1C (stereo not given in full), the “activity change, negative = inhibition” value was 70.4% (inactive).
With CNC(=O)c1ccc(Nc2cc(Nc3ccccc3S(=O)(=O)C(C)C)c3cc[nH]c3n2)nc1 the “activity change, negative = inhibition” value was -6.71% (inactive).
In the case of O=C(C[C@@H]1CC=CCCC(=O)O[C@H](c2ccccc2)CNC1=O)NCc1ccc(Cl)cc1, the “activity change, negative = inhibition” value is reported as 131% (inactive).
With CC(=O)OCC(=O)[C@@]1(O)CC[C@H]2[C@@H]3CCC4=CC(=O)CC[C@]4(C)[C@@H]3C(=O)C[C@@]21C the “activity change, negative = inhibition” value was -9.88% (inactive).
With COc1cccc2c1C(=O)c1c(O)c3c(c(O)c1C2=O)C[C@@](O)(C(=O)CO)C[C@H]3O[C@H]1C[C@H](N)[C@H](O)[C@H](C)O1 the “activity change, negative = inhibition” value was 137% (inactive).
For COc1cc2c(cc1OC)[C@@H]1C(=O)c3ccc4c(c3O[C@@H]1CO2)C=CC(C)(C)O4, the outcome was “inactive”.
In the case of O=C1c2cccc(O)c2C(=O)c2c(O)cc(CO)cc21, the “activity change, negative = inhibition” value is reported as 27.6% (inactive).
For CCCCCCCCCCCCCCCC(=O)OC[C@@H](NC(=O)C(Cl)Cl)[C@H](O)c1ccc([N+](=O)[O-])cc1, the “activity change, negative = inhibition” value was -7.55% (inactive).
In the case of Cc1cc(-c2nnc3n2CCCCC3)c(C)n1-c1ccccc1, the “activity change, negative = inhibition” value is reported as 34.2% (inactive).
In the case of CC(C=CC=C(C)C=CC1=C(C)CCCC1(C)C)=CC=CC=C(C)C=CC=C(C)C=CC1=C(C)CCCC1(C)C, the “activity change, negative = inhibition” value is reported as 211% (inactive).
For Cc1ncc(-c2ccnc(Nc3ccc(S(C)(=O)=O)cc3)n2)n1C(C)C, the “activity change, negative = inhibition” value was 200% (inactive).
For OCCNC1CCCc2c1[nH]c1ccc(-c3ccccc3)cc21 (stereo not given), the “activity change, negative = inhibition” value was 210% (inactive).
For C=CC(=O)Nc1ccc2ncnc(Nc3ccc(OCc4cccc(F)c4)c(Cl)c3)c2c1, the “activity change, negative = inhibition” value was 0% (inactive).
For COc1ccc(C[C@@H](C)[C@@H](C)Cc2ccc(OC)c(OC)c2)cc1OC, the “activity change, negative = inhibition” value was 86.6% (inactive).
With Cc1c2oc3c(C)ccc(C(=O)NC4C(=O)NC(C(C)C)C(=O)N5CCCC5C(=O)N(C)CC(=O)N(C)C(C(C)C)C(=O)OC4C)c3nc-2c(C(=O)NC2C(=O)NC(C(C)C)C(=O)N3CCCC3C(=O)N(C)CC(=O)N(C)C(C(C)C)C(=O)OC2C)c(N)c1=O (stereo not given) (I: TVP[Sar][NMeV] / II: TVP[Sar][NMeV]; ester I:1-I:C, II:1-II:C; linker I:N-II:N via Actinocin(9to1); configuration not given here) the outcome was “inactive”.
For CCCCCCCN(CC)CCCC(O)c1ccc(NS(C)(=O)=O)cc1 (stereo not given), the “activity change, negative = inhibition” value was 0% (inactive).
With C[C@H](NC(=O)C(C#N)=Cc1cccc(Br)n1)c1ccccc1 the “activity change, negative = inhibition” value was 291% (inactive).
With N#CNC(=NCCCCCCOc1ccc(Cl)cc1)Nc1ccncc1 the “activity change, negative = inhibition” value was 0% (inactive).
For C=CC1=C(C(=O)O)N2C(=O)[C@@H](NC(=O)C(=NO)c3csc(N)n3)[C@H]2SC1, the “activity change, negative = inhibition” value was 84.2% (inactive).
In the case of Cc1cnc(Nc2ccc(N3CCN(C)CC3)cc2)nc1Nc1cccc(S(=O)(=O)NC(C)(C)C)c1, the “activity change, negative = inhibition” value is reported as 219% (inactive).
In the case of CCCc1nc(C(C)(C)O)c(C(=O)O)n1Cc1ccc(-c2ccccc2-c2nn[nH]n2)cc1, the “activity change, negative = inhibition” value is reported as -1.71% (inactive).
With CCOC(=O)C1=C(C)NC(=S)NC1c1cccc(O)c1 (stereo not given) the “activity change, negative = inhibition” value was 23.7% (inactive).
In the case of CCN(C(=O)c1c(O)c2c(Cl)cccc2n(C)c1=O)c1ccccc1, the “activity change, negative = inhibition” value is reported as -18.9% (inactive).
In the case of C[C@@]12C(=O)OC(=O)[C@@]1(C)C1CCC2O1, the “activity change, negative = inhibition” value is reported as 70.1% (inactive).
For Cn1c(Nc2ccc(C(F)(F)F)cc2)nc2cc(Oc3ccnc(-c4ncc(C(F)(F)F)[nH]4)c3)ccc21, the “activity change, negative = inhibition” value was 48.7% (inactive).
For CC(C)(O)Cn1c(NC(=O)c2ccc(-c3cn[nH]c3)s2)nc2cc(CN3CCOCC3)ccc21, the “activity change, negative = inhibition” value was 222% (inactive).
With CCOC(=O)N1CCN([N+]([O-])=NOc2ccc([N+](=O)[O-])cc2C#N)CC1 the “activity change, negative = inhibition” value was 69.5% (inactive).
In the case of C[C@H]1C[C@H]2[C@@H]3CCC4=CC(=O)C=C[C@]4(C)[C@@H]3C(=O)C[C@]2(C)[C@@]1(O)C(=O)CO, the “activity change, negative = inhibition” value is reported as 40.5% (inactive).
With CC(C)C[C@H](NC(=O)CNC(=O)c1cc(Cl)ccc1Cl)B1OC(=O)CC(CC(=O)O)(C(=O)O)O1 (stereo not given in full) the “activity change, negative = inhibition” value was 0% (inactive).
With CC(C)(O)[C@H]1CC[C@@](C)([C@H]2[C@@H](O)C[C@@]3(C)[C@@H]4C[C@H](O[C@@H]5O[C@H](CO)[C@@H](O)[C@H](O)[C@@H]5O)[C@H]5C(C)(C)[C@@H](O[C@@H]6OC[C@@H](O)[C@H](O)[C@@H]6O)CC[C@@]56C[C@@]46CC[C@]23C)O1 the “activity change, negative = inhibition” value was 39.1% (inactive).
With COc1cc(C(=O)NC2CCN(C)CC2)ccc1Nc1ncc2c(n1)N(C1CCCC1)CCC(=O)N2C(C)C the “activity change, negative = inhibition” value was 0% (inactive).
With CCOC(=O)C=C[C@H](C[C@@H]1CCNC1=O)NC(=O)[C@@H](CC(=O)[C@@H](NC(=O)c1cc(C)on1)C(C)C)Cc1ccc(F)cc1 the “activity change, negative = inhibition” value was -26% (inactive).
With c1ccc(CNc2nc(NCc3ccccc3)c3ccccc3n2)cc1 the “activity change, negative = inhibition” value was 179% (inactive).
For CC(C)(C)[N+]([O-])=Cc1ccc(S(=O)(=O)O)cc1S(=O)(=O)O, the “activity change, negative = inhibition” value was -0.893% (inactive).
